Measurements published in PubChem BioAssay (NCATS).
Several values for one entry are separate records, joined by “and”; a condition that tells them apart may be missing. Equal entries are not always repeated. Records with an inconclusive call do not appear. A number with no mark means an inactive call. Activity calls are given as the source filed them. The call rests on the fitted dose curve; in most records, active means well fitted cell-killing curve with a large enough effect; inconclusive means small, poorly fitted or top-dose-only effect; inactive means flat fitted curve, though single readings scatter.

What was measured:
[1] = Cellular viability qHTS for adrenocortical cancer (ACC) cell line SW-13 (AID 1963989); conditions: SW-13 ACC cells viability, CellTiter-Glo, 48 h; activity (max response): active compounds read low; further: nearly all actives have a fitted effect of over 65% in size;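 on activity (max response): cells grown in serum-free medium with ITS supplement; on the % scale 0 is the no-effect control and ±100 the full control effect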
Summary of the method: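 Viability was read as CellTiter-Glo luminescence after 48 h compound treatment (up to 46 uM final) of SW-13 cells grown serum-free; titration curves were fit with a four-parameter logistic model to give IC50 and efficacy.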

[2] = Cellular viability qHTS for adrenocortical cancer (ACC) cell line NCI-H295R (AID 1963990); further: nearly all actives have a fitted effect of over 60% in size;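 on activity change, negative = viability loss: 0% = DMSO only wells and -100% = full killing with cytotoxic reference compound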
Summary of the method: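 CellTiter-Glo ATP luminescence, read 48 h after compound addition, measured viability of NCI-H295R adrenocortical cells grown serum-free with ITS. Final concentrations spanned up to 46 uM. Data normalized to DMSO and doxorubicin, fitted for IC50 and maximal response.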
Potency means the concentration at half of the fitted maximal effect.

In the case of Clc1cccc(-c2ccc(-c3nnc(CCCc4ccc5cccnc5n4)o3)cc2)c1, the activity (max response) [1] is reported as -11.9% and the Potency [2] is reported as “inactive”.
In the case of CCOc1cc(/C=C2/C(=O)N(c3ccccc3)N=C2C)cc(Cl)c1OCC(=O)OC, the activity (max response) [1] is reported as -5.72% and the Potency [2] is reported as “inactive”.
With C=CC(=O)N1C[C@H](Nc2ncnc3[nH]ccc23)CC[C@@H]1C the activity (max response) [1] was -23.7% and the Potency [2] was “inactive”.
In the case of CC(=O)SCC(CC(=O)c1ccc(C)cc1)C(=O)O (stereo not drawn), the activity (max response) [1] is reported as 11.5% and the Potency [2] is reported as “inactive”.
For COc1ccc(-c2cnc3c(-c4cccc5ncccc45)cnn3c2)cc1, the activity (max response) [1] was 5.61% and the Potency [2] was “inactive”.
For Cc1c(CN2CCN(C(=O)[C@H](C)O)CC2)sc2c(N3CCOCC3)nc(-c3cnc(N)nc3)nc12, the Potency [1] was 0.631 µM (active) and the Potency [2] was 0.398 µM (active).
NC(N)=NCCN1CCCCCCC1 showed an activity (max response) [1] of 5.33% and an activity change, negative = viability loss [2] of 7.14% [at 0.587 µM].
With O=C1[C@@H]2[C@H]3CC[C@H](C3)[C@@H]2C(=O)N1CCCCN1CCN(c2ncccn2)CC1 the activity (max response) [1] was 6.58% and the Potency [2] was “inactive”.
In the case of C[C@@H]1C[C@H]2[C@@H]3CCC4=CC(=O)C=C[C@]4(C)[C@@]3(F)[C@@H](O)C[C@]2(C)[C@H]1C(=O)CO, the activity (max response) [1] is reported as 1.09% and the Potency [2] is reported as “inactive”.
With CCN(CC)CCOc1ccccc1C(=O)CCc1ccccc1 the activity (max response) [1] was -19.2% and the Potency [2] was “inactive”.
For Cc1cc(Nc2cc(N3CCN(C)CC3)nc(/C=C/c3ccccc3)n2)n[nH]1, the Potency [1] was 25.1 µM (active) and the Potency [2] was 10 µM (active).
In the case of CC1CC(OC(=O)C(O)c2ccccc2)CC(C)(C)N1C (stereo not drawn), the activity (max response) [1] is reported as 2.77% and the Potency [2] is reported as “inactive”.
For C/C=C(/C(=C/C)c1ccc(O)cc1)c1ccc(O)cc1, the Potency [1] was 14.1 µM (active) and the Potency [2] was 23.1 µM (active) and 6.31 µM (active).
With COc1ccc(CCN(C)CCCC(C#N)(c2ccc(OC)c(OC)c2)C(C)C)cc1OC (stereo not drawn) the activity (max response) [1] was -2.85% and -16.8% and the Potency [2] was “inactive”.
With CC#Cc1cncc(-c2ccc3c(c2)[C@@]2(N=C(C)C(N)=N2)C2(CCC(OC)CC2)C3)c1 (stereo partly drawn) the activity (max response) [1] was -4.31% and the Potency [2] was “inactive”.
With O=C(CCCc1ccc2cccnc2n1)NCc1cc(-c2ccc(F)c(C(F)(F)F)c2)no1 the activity (max response) [1] was 1.37% and the Potency [2] was “inactive”.
With O=c1c(-c2ccc(O)cc2)coc2cc(O[C@@H]3O[C@H](CO)[C@@H](O)[C@H](O)[C@H]3O)ccc12 the activity (max response) [1] was -7.43% and the Potency [2] was “inactive”.
For CN(C)CCNC(=O)COc1c2cccc1Cc1cccc(c1OCC(=O)NCCN(C)C)Cc1cccc(c1OCC(=O)NCCN(C)C)Cc1cccc(c1OCC(=O)NCCN(C)C)C2, the activity (max response) [1] was 14.5% and the activity change, negative = viability loss [2] was 4.99% [at 9.17 µM].
For CCCCc1nc(Cl)c(CO)n1Cc1ccc(-c2ccccc2-c2nn[nH]n2)cc1, the activity (max response) [1] was 12.4% and the Potency [2] was “inactive”.
In the case of COc1cc(/C=C/C(=O)O[C@H]2CC[C@]34C[C@]35CC[C@]3(C)[C@@H]([C@H](C)CCC=C(C)C)CC[C@@]3(C)[C@@H]5CC[C@H]4C2(C)C)ccc1O, the Potency [1] is reported as 14.6 µM (active) and the Potency [2] is reported as 18.4 µM (active).
In the case of COc1ccc(-c2oc3c(CC=C(C)C)c(OC4O[C@H](CO)[C@@H](O)[C@H](O)[C@H]4O)cc(O)c3c(=O)c2OC2O[C@@H](C)[C@H](O)[C@@H](O)[C@H]2O)cc1 (stereo partly drawn), the activity (max response) [1] is reported as 7.81% and the Potency [2] is reported as “inactive”.
For CC1(N)CCN(c2cnc(-c3cccc(Cl)c3Cl)c(N)n2)CC1, the activity (max response) [1] was -1.73% and the Potency [2] was “inactive”.
For C=C[C@H]1CN2CC[C@H]1C[C@H]2[C@H](O)c1ccnc2ccc(OC)cc12, the activity (max response) [1] was -6.74% and the Potency [2] was “inactive”.
In the case of CCCN1C[C@H](CSC)C[C@@H]2c3cccc4[nH]cc(c34)C[C@H]21, the activity (max response) [1] is reported as -4.04% and the Potency [2] is reported as “inactive”.
For CCC[C@H](NC(=O)[C@@H]1[C@H]2CCC[C@H]2CN1C(=O)[C@@H](NC(=O)[C@@H](NC(=O)c1cnccn1)C1CCCCC1)C(C)(C)C)C(=O)C(=O)NC1CC1, the activity (max response) [1] was -27.4% and the Potency [2] was “inactive”.
For CCCC(=O)OC[C@@H](OC(=O)CCC)[C@@H](OC(=O)CCC)[C@H](Cn1c2nc(=O)[nH]c(=O)c-2nc2cc(C)c(C)cc21)OC(=O)CCC, the activity (max response) [1] was -8.77% and the Potency [2] was “inactive”.
For O=C(CS)Nc1ccccc1, the activity (max response) [1] was -14.1% and the Potency [2] was “inactive”.
With Nc1nc(OCc2cc(Br)cs2)c2[nH]cnc2n1 the activity (max response) [1] was -10.5% and the Potency [2] was “inactive”.
With Cc1[nH]cnc1-c1ccc(Cl)cc1 the activity (max response) [1] was 8.54% and the Potency [2] was “inactive”.
With CCN1C(=O)c2ccccc2C1Nc1ccc(OCCN2CCCCC2)cc1 (stereo not drawn) the activity (max response) [1] was 0.694% and the Potency [2] was “inactive”.
In the case of COc1cc(O)c(C(=O)c2ccccc2)cc1S(=O)(=O)O, the activity (max response) [1] is reported as 9.22% and the Potency [2] is reported as “inactive”.
In the case of COc1cc2c3c(n(CCCNCCO)c(=O)c2cc1OC)-c1cc2c(cc1C3=O)OCO2, the Potency [1] is reported as 0.447 µM (active) and the Potency [2] is reported as 2.82 µM (active).
In the case of Cc1cc(C)c(/C=C2\C(=O)Nc3ccccc32)[nH]1, the activity (max response) [1] is reported as 5.7% and 12.2% and the Potency [2] is reported as “inactive”.
For CC(C)(C)C(=O)CN1C(=O)[C@H](NC(=O)Nc2cccc(C(=O)O)c2)CN(C2CCCCC2)c2ccccc21, the activity (max response) [1] was 11.5% and the Potency [2] was “inactive”.
